Ins promoter up = MIN6 insulin promoter up-regulation. MIN6 insulin promoter-GFP reporter, high-content imaging; hits give high values. z-score at 5 µM. 190,000 compounds, 0.3% hits;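 active means z-score above 3 at 5 µM with at least 500 cells counted in the well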
WT yeast gro inh = growth inhibition of WT yeast, mitochondrial fusion screen | 190,000 compounds, 2.1% hits | AID 1362 | mitochondrial fusion phenotypic screen, WT strain | inhibition, % at 10 µM; in the data active means inhibition above about 58%; tested in S. cerevisiae
Cl transport mod = modulates chloride dependent transport by human KCC2; Q9H2X9; KCC2 cells, thallium flux FluoZin-2 fluorescence; B-score of Tl+ flux slope (higher = more flux/activation; lower = inhibition) at 10 µM; 190,000 compounds, 2.2% hits; AID 1456;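 active means thallium flux slope and its plate-corrected score both differing from the plate sample mean at a set confidence after two filtering rounds, in either direction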;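 further: slope of fluorescence scaled to starting intensity during 10 to 20 s after thallium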
ROMK mod = modulates human ROMK potassium channel activity; Tet-inducible ROMK, thallium flux fluorescence; actives lie on both sides; B-score at 10 µM; 130,000 compounds, 2% hits; AID 1918;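 active means signal ratio slope over the read window, or its plate-corrected B-score, at least 3 SD from the plate mean, either direction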;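 further: B-score of the F/F0 ratio slope over 7 to 12 s after thallium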
Target sequence (P48048 whole entry, looked up): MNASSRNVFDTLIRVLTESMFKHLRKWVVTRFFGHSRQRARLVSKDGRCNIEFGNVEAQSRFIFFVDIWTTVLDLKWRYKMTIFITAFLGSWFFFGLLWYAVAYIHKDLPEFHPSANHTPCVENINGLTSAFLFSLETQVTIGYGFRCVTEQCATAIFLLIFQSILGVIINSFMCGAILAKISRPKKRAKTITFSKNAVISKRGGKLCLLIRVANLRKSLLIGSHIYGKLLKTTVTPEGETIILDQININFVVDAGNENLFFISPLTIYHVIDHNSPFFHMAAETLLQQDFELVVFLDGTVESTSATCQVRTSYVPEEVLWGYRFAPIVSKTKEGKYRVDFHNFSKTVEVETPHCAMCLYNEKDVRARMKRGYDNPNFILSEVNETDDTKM
Lmaj promast = inhibitors of Leishmania major promastigote growth | inhibition, % at 10 µM | 200,000 compounds, 9% hits | Leishmania major promastigotes, resazurin fluorescence viability; in the data active means inhibition above about 50%;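 further: promastigotes grown with compound for 44 hours at 28 °C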
INS promoter inh = TRM-6 insulin promoter activity inhibition; TRM-6 cells (human fetal islet line), insulin promoter-eGFP reporter, imaging; reporter expression induced with tamoxifen; inhibition, % at 2 µM; 130,000 compounds, 0.9% hits;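 active means inhibition above the mean plus 3 SD, with well images judged a real hit on visual review, cut at about 60% in these data, passing the limit was not always enough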
Active calls of the source: *. Compounds with a hit are over-represented: about 12% of the library has one in this group of screens.

How did COc1ccc(C2CC(c3ccccc3)=NN2C(=O)COC(=O)c2ccc(Cl)nc2)cc1 (stereo not given) do in these assays?
Ins promoter up: 0.37; WT yeast gro inh: 17; Cl transport mod: 0.061; Lmaj promast: 4

Results for C#CCOCCOCCOCCNc1nc(N2CCN(C(=O)[C@H]([C@@H](C)CC)n3cc(CCCN=C(N)N)nn3)CC2)nc(N2CCN(C(=O)[C@H]([C@@H](C)CC)n3cc(CCCN=C(N)N)nn3)CC2)n1 ?
Ins promoter up: 0.11; WT yeast gro inh: -3; Cl transport mod: 0.024; ROMK mod: 0.12; Lmaj promast: -2; INS promoter inh: 50

What do the screens show for `Cc1cc(=O)[nH]c(SCC2(O)C3CC4CC(C3)CC2C4)n1` (stereo not given)?
Ins promoter up: 0.13; WT yeast gro inh: 14; ROMK mod: -0.052; Lmaj promast: -4

How did COc1ccc(C(=O)Nc2nc3ccccc3[nH]2)cc1OC do in these assays?
WT yeast gro inh: 22; Cl transport mod: 0.098; Lmaj promast: 65*; INS promoter inh: -17

Results for CN(CCc1cnn(C)c1)Cc1cn[nH]c1-c1ccc(-c2ccccc2)cc1 ?
WT yeast gro inh: 14; Cl transport mod: -0.9; ROMK mod: -0.5; Lmaj promast: 90*; INS promoter inh: 9

Results for Cc1ccc(/C=C2/NC(=O)N(Cc3ccccc3)C2=O)s1 ?
Ins promoter up: 0.76; WT yeast gro inh: -4; Cl transport mod: -1.2; Lmaj promast: 73*

Results for N#Cc1ccc(CSc2nnc(Cc3cccs3)n2Cc2ccco2)cc1 ?
Cl transport mod: -0.025; ROMK mod: 0.25; Lmaj promast: 6; INS promoter inh: -121

What do the screens show for `Cc1cccc(N/C=C/C(=O)c2cccs2)c1C`?
Ins promoter up: 0.42; WT yeast gro inh: 11; Cl transport mod: -0.0077; Lmaj promast: -1

How did CCc1cccc(NC(=O)C2CCN(S(=O)(=O)c3c(C)noc3C)CC2)c1 do in these assays?
Ins promoter up: 0.02; WT yeast gro inh: -6; Cl transport mod: 0.082; ROMK mod: 0.22; Lmaj promast: 64*; INS promoter inh: -70

How did CNCCCOc1cccc(Oc2ccccc2)c1 do in these assays?
Ins promoter up: 0.39; WT yeast gro inh: 22; Cl transport mod: 0.088; ROMK mod: -1.2; Lmaj promast: 99*

How did COCC(=O)Nc1cccc2ccccc12 do in these assays?
Ins promoter up: 1.2; WT yeast gro inh: -2; Lmaj promast: -5; INS promoter inh: 45

How did CCC(C)Nc1nc(-c2cccc(OC)c2O)nc2ccccc12 (stereo not given) do in these assays?
WT yeast gro inh: 6; Cl transport mod: -1.1; ROMK mod: 0.18; Lmaj promast: 59*; INS promoter inh: 29

Results for Cc1ccccc1OCC(O)Cn1c2ccccc2c2ccccc21 (stereo not given) ?
Ins promoter up: -0.08; WT yeast gro inh: 20; Lmaj promast: 91*; INS promoter inh: -10

How did O=C(NCc1ccccc1)c1ccc2c(=O)n(CCCN3CCCC3=O)c(=S)[nH]c2c1 do in these assays?
Ins promoter up: 0.07; WT yeast gro inh: -5; Cl transport mod: -1.9; ROMK mod: -0.55; Lmaj promast: -8; INS promoter inh: 21

How did CC1=NN(c2ccc(Cl)cc2)C(=O)/C1=C\c1cccn1-c1ccc(S(N)(=O)=O)cc1 do in these assays?
WT yeast gro inh: 81*; Cl transport mod: 0.57; ROMK mod: 1.2; Lmaj promast: 50*; INS promoter inh: 33

Results for COc1ccc(S(=O)(=O)N2CCC(N3CCN(c4ccccc4)CC3)CC2)cc1 ?
Ins promoter up: -0.68; WT yeast gro inh: -14; Cl transport mod: 1.6; Lmaj promast: -2; INS promoter inh: -5

What do the screens show for `CC(C)NC(=O)NC(=O)COc1ccc(Br)cc1Br`?
Ins promoter up: -0.35; WT yeast gro inh: -3; Cl transport mod: -0.5; ROMK mod: 0.2; Lmaj promast: 67*; INS promoter inh: -5

What do the screens show for `CCOC(=O)CNC(=O)C(CO)NC(=O)OCc1ccccc1` (stereo not given)?
Ins promoter up: -0.65; WT yeast gro inh: -18; Cl transport mod: -0.0093; Lmaj promast: -2

Results for Cc1occc1-c1nnc(SCC(=O)NCc2cccs2)n1-c1ccc(F)cc1 ?
Ins promoter up: 0.32; WT yeast gro inh: -12; Cl transport mod: -0.086; ROMK mod: -0.088; Lmaj promast: 12

How did O=c1[nH]c(CN2CCN(CCO)CC2)nc2ccccc12 do in these assays?
Ins promoter up: 0; WT yeast gro inh: -5; Cl transport mod: 1.6; Lmaj promast: 1; INS promoter inh: 100*

How did Cc1cccc(OC2CCN(Cc3nc(CC4CC4)no3)CC2)c1 do in these assays?
Ins promoter up: 0.3; WT yeast gro inh: 6; Cl transport mod: 0.048; ROMK mod: -0.053; Lmaj promast: -2

What do the screens show for `COc1cc(/C=C/c2ccc3cccc([N+](=O)[O-])c3n2)ccc1OCC#N`?
Ins promoter up: -2.3; WT yeast gro inh: 15; Cl transport mod: -0.056; ROMK mod: 0.12; Lmaj promast: 6; INS promoter inh: -13

Results for COc1ccc(CNC(=S)N/N=C/c2ccncc2)cc1 ?
Ins promoter up: 0.07; WT yeast gro inh: 35; Cl transport mod: -0.31; ROMK mod: 1.5; Lmaj promast: 54*; INS promoter inh: 14

How did COc1ccc(C(N)=O)cc1NC(=O)c1cccc(F)c1 do in these assays?
WT yeast gro inh: 65*; Cl transport mod: 1.7; ROMK mod: 0.63; Lmaj promast: 2; INS promoter inh: 3

What do the screens show for `CC(C)c1cc(C(F)(F)F)n2nc(C(=O)Nc3ccc(-n4cnnn4)cc3)cc2n1`?
Ins promoter up: -0.95; Cl transport mod: 0.31

What do the screens show for `CC(C)c1nc2sc3c(=S)nc[nH]c3c2c2c1CCC2`?
Ins promoter up: -0.06; Cl transport mod: 159*; ROMK mod: 5.2*

What do the screens show for `CC(OC(=O)c1c2c(nc3ccccc13)/C(=C\c1ccc3c(c1)OCO3)CCC2)C(=O)Nc1ccc(S(N)(=O)=O)cc1` (stereo not given)?
WT yeast gro inh: 6; Cl transport mod: 0.32; Lmaj promast: 14; INS promoter inh: -16

Results for COc1ccc(C2C(C#N)=C3NC(=O)c4c(sc5c4CCCCC5)N3C3=C2C(=O)CC(C)(C)C3)cc1 (stereo not given) ?
Ins promoter up: -0.15; WT yeast gro inh: 27; Cl transport mod: 0.51; ROMK mod: -0.75; Lmaj promast: 88*

What do the screens show for `O=C(O)COc1ccccc1/C=N/NC(=O)CNC(=O)c1ccc(F)cc1`?
Ins promoter up: -0.06; Cl transport mod: -0.12

Results for O=C(CSc1nc(-c2ccco2)cc(C(F)(F)F)n1)N1CCN(c2cccc(Cl)c2)CC1 ?
Ins promoter up: 0.39; WT yeast gro inh: 49; Cl transport mod: -0.76; ROMK mod: -0.68; Lmaj promast: 0; INS promoter inh: -26
